High-throughput results from PubChem.
JMJD2A Tudor inh – qHTS Assay for Inhibitors of JMJD2A-Tudor Domain | Lysine-specific demethylase 4A (Homo sapiens), O75164 | AlphaScreen JMJD2A-Tudor / H3K4me3 peptide binding | Potency, µM (highest dose often 114 µM), for the others: at the top dose activity change, negative = inhibition, most hits filed as inhibitors | 390,000 tested, 4.4% active | AID 504339, 2011; note: % is set by controls: 0 for no effect and ±100 for the full control effect; nearly all actives have a fitted effect of over 50% in size
GLS inhibitor – qHTS for Inhibitors of Glutaminase (GLS) | AID 624170, 2012 | GLS enzymatic activity, qHTS titration | Glutaminase kidney isoform, mitochondrial (Homo sapiens), O94925 | 410,000 tested, 0.21% active | Potency, µM (titrated, usually from 45.5 µM), for the others: top-dose activity change, negative = inhibition, actives largely listed as inhibitors; note: % is set by controls: 0 for no effect and ±100 for the full control effect
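Two-point fluorescence kinetic (t0, 30 min RT) for hKGA; glutamate detected via glutamate oxidase–HRP–Amplex Red. Substrate: 1 mM L-glutamine solution; buffer 45 mM KH2PO4, pH 8.2.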
BAZ2B inh – qHTS Assay for Inhibitors of BAZ2B | Bromodomain adjacent to zinc finger domain protein 2B (Homo sapiens), Q9UIF8 | AlphaScreen BAZ2B-H3K14Ac peptide displacement | Potency, µM (doses to about 114 µM), for inactives: at the highest dose activity change, negative = inhibition, actives largely listed as inhibitors | 360,000 tested, 4.4% active | AID 504333, 2011; note: % is set by controls: 0 for no effect and ±100 for the full control effect; nearly all actives have a fitted effect of over 60% in size
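AlphaScreen luminescence quantifies BAZ2B engagement of H3K14Ac peptide; the protein and biotinylated peptide are both at 50 nM final, buffer PBS pH 7.4 with 0.01% Tween-20, all steps at room temperature.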
HP1b binding inh – HTS for Inhibitors of HP1-beta Chromodomain Interactions with Methylated Histone Tails | Chromobox protein homolog 1 (Homo sapiens), P83916 | AlphaScreen HP1-beta / biotin-H3K9me3 peptide binding | Potency, µM (titrated, usually from 114 µM), for the others: at the highest dose activity change, negative = inhibition, actives largely listed as inhibitors | 390,000 tested, 0.56% active | AID 540317, 2011; note: nearly all actives have a fitted effect of over 70% in size
Target sequence (P83916 whole entry, looked up): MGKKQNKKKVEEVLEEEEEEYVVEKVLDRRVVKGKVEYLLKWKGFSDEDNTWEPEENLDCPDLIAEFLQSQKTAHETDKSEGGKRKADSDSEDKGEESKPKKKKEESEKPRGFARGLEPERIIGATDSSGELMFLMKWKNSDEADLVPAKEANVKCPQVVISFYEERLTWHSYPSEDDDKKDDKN
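AlphaScreen: HP1-beta (50 nM) preformed 30 min with biotin-H3(1-18)K9me3 peptide (50 nM) in PBS pH 7.4, 0.01% Tween-20. Compound added for 30 min at RT, then streptavidin donor/nickel chelate acceptor beads (10 ug/mL) for 30 min.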
G9a inh – qHTS Assay for Inhibitors of Histone Lysine Methyltransferase G9a. Histone-lysine N-methyltransferase EHMT2 (Homo sapiens), Q96KQ7. 350,000 tested, 8.8% active. Potency, µM (doses to about 102 µM), for the others: top-dose activity, negative = inhibition, usual class: inhibitors. AID 504332, 2011. G9a H3K9 monomethylation, AlphaScreen, 2 h; note: % is set by controls: 0 for no effect and ±100 for the full control effect; nearly all actives have a fitted effect of over 75% in size
Target sequence (Q96KQ7 913-1193 limits assumed): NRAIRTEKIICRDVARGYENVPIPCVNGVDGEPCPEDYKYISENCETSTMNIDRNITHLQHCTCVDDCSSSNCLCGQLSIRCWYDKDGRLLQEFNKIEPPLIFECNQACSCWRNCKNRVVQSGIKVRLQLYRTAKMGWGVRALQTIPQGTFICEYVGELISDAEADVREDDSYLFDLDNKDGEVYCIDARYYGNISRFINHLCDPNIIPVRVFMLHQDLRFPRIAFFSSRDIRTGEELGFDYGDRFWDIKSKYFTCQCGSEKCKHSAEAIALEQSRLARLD
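Step 1: enzyme (final 20 nM) with compound, 15 min RT. Step 2: substrate peptide 500 nM and SAM 20 uM, 2 h RT. Step 3: anti-H3K9me1 antibody and AlphaScreen beads, 10 min, then plate read.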
* = called active by the depositor; [ ] = another dose, or the depositor's remark. An excerpt weighted towards active compounds, which were near 10% of everything screened. Calls come from the whole dose curve; as a rule, active = well fitted curve in the direction sought with a large enough effect; inconclusive = small, poorly fitted or top-dose-only effect, or another doubt; inactive = no such curve, though single readings can be large; an effect the other way counts as inactive or inconclusive. Potency is the fitted concentration of half-maximal effect.

What do the screens show for `CCC(c1nnnn1Cc1ccc2c(c1)OCO2)N1CCN(c2ccc(OC)cc2)CC1` (stereo not drawn)?
JMJD2A Tudor inh: inconclusive; GLS inhibitor: 41%; BAZ2B inh: 32µM*; HP1b binding inh: -42%; G9a inh: 40µM*

What do the screens show for `COC(=O)c1cc(S(=O)(=O)NCc2ccc3c(c2)OCO3)cn1C`?
JMJD2A Tudor inh: -9%; GLS inhibitor: -15%; BAZ2B inh: -13%; HP1b binding inh: 25%; G9a inh: 16%

How did COc1c(Br)cc(Br)cc1/C=N/n1c(C)nnc1C do in these assays?
JMJD2A Tudor inh: 40µM*; GLS inhibitor: 50%; BAZ2B inh: -4%; HP1b binding inh: inconclusive; G9a inh: -34%[12.7 µM]

How did Cc1cc2ccccc2n2c(SCC(=O)Nc3cccc(C(F)(F)F)c3)nnc12 do in these assays?
JMJD2A Tudor inh: -3%; GLS inhibitor: -3%; BAZ2B inh: 0%; HP1b binding inh: 29%; G9a inh: -44%[59 µM]

How did Oc1ccccc1CNc1ccc2c(c1)OCCO2 do in these assays?
JMJD2A Tudor inh: -35%; GLS inhibitor: 4%; BAZ2B inh: inconclusive; HP1b binding inh: 4%; G9a inh: inconclusive

What do the screens show for `Cc1cccc(NC(=S)NC(=O)c2ccco2)c1C`?
JMJD2A Tudor inh: -1%; GLS inhibitor: 2%; BAZ2B inh: -25%; HP1b binding inh: 30%; G9a inh: inconclusive

What do the screens show for `COc1ccc(CN2C(=O)N(c3cccc(C)c3)C(=O)C2CC(=O)Nc2ccc(F)cc2)cc1OC` (stereo not drawn)?
JMJD2A Tudor inh: -8%; GLS inhibitor: -1%; BAZ2B inh: 1%; HP1b binding inh: 31%; G9a inh: 2%[59 µM]

Results for S=C1NNC2(CC3CC2C2CCCC32)NN1 (stereo not drawn) ?
JMJD2A Tudor inh: inconclusive; GLS inhibitor: 10%; BAZ2B inh: -23%; HP1b binding inh: -5%; G9a inh: 1.8µM*

How did O=C(Nc1cccc([N+](=O)[O-])c1)c1ccc2ccccc2c1O do in these assays?
JMJD2A Tudor inh: -11%; GLS inhibitor: -22%; BAZ2B inh: -29%; HP1b binding inh: 7%; G9a inh: 16µM*

What do the screens show for `O=C(c1cccc(N2C(=O)C3C4C=CC(C4)C3C2=O)c1)N1CCCCCC1` (stereo not drawn)?
JMJD2A Tudor inh: -1%; GLS inhibitor: 6%; BAZ2B inh: 2%; HP1b binding inh: 19%; G9a inh: 1.3µM*

How did COc1ccc(NC(=O)CN(C)CC(=O)Nc2ccc(N3CCOCC3)cc2)c([N+](=O)[O-])c1 do in these assays?
JMJD2A Tudor inh: inconclusive; GLS inhibitor: -3%; BAZ2B inh: 45µM*; HP1b binding inh: -7%; G9a inh: 4%[59 µM]

How did Cn1ccc(-c2cc(C(=O)O)c3ccccc3n2)n1 do in these assays?
JMJD2A Tudor inh: -12%; GLS inhibitor: 1%; BAZ2B inh: inconclusive; HP1b binding inh: 2%; G9a inh: 50µM*

Results for COc1ccccc1CN1C[C@@H]2C[C@@H](c3cccc(C)n3)N3CCC[C@@]23C1=O ?
JMJD2A Tudor inh: -11%; GLS inhibitor: 1%; BAZ2B inh: -13%; HP1b binding inh: -15%

Results for COc1cc(/C=C/C(=O)OCC(=O)c2ccc(OC(F)F)cc2)ccc1O ?
JMJD2A Tudor inh: -29%; GLS inhibitor: 11µM*; HP1b binding inh: 4%

What do the screens show for `O=C(/C=C/c1ccccc1)NC(=S)NNC(=O)Cc1cccs1`?
JMJD2A Tudor inh: 5%; GLS inhibitor: 17%; BAZ2B inh: 11%; HP1b binding inh: 19%; G9a inh: inconclusive

Results for CCCOC(=O)C1=C(C)NC(=O)NC1c1cccc2ccccc12 (stereo not drawn) ?
JMJD2A Tudor inh: -10%; GLS inhibitor: 10%; BAZ2B inh: -15%; HP1b binding inh: 37%; G9a inh: 56%

Results for Cc1ccc(-c2nnc(-c3cccc(Br)c3)o2)cc1 ?
JMJD2A Tudor inh: 50µM*; GLS inhibitor: 30%; BAZ2B inh: 8%; HP1b binding inh: -7%; G9a inh: 11%[59 µM]

How did CCOC(=O)c1c(C)[nH]c(=S)c(C#N)c1-c1ccc(Cl)cc1 do in these assays?
JMJD2A Tudor inh: -34%; GLS inhibitor: -16%; BAZ2B inh: -11%; HP1b binding inh: 14%; G9a inh: -5%[59 µM]

What do the screens show for `CCOCc1cc(CN2CCN(c3cccc(C(F)(F)F)c3)CC2)c(O)c2ncccc12`?
JMJD2A Tudor inh: 56µM*; GLS inhibitor: 11%; BAZ2B inh: 28µM*; HP1b binding inh: 21%; G9a inh: -16%[59 µM]

What do the screens show for `Cc1cc(C)nc(SCCCNCc2ccccc2)n1`?
JMJD2A Tudor inh: -15%; GLS inhibitor: 2%; BAZ2B inh: -38%; HP1b binding inh: 28%; G9a inh: 50µM*

How did C=CCN1C(=O)/C(=C\c2cccs2)C(C(=O)OC)=C1C do in these assays?
JMJD2A Tudor inh: inconclusive; GLS inhibitor: -2%; BAZ2B inh: 40µM*; HP1b binding inh: inconclusive; G9a inh: 50µM*

What do the screens show for `OCC[C@@H]1C[C@@H](O)[C@H](O)[C@@]2(Cc3ccccc3O2)O1`?
JMJD2A Tudor inh: -13%; GLS inhibitor: -5%; BAZ2B inh: -31%; HP1b binding inh: 50%; G9a inh: 16µM*

What do the screens show for `CCOC(=O)c1sc2nc(N3CCOCC3)c3c(c2c1N)CCCC3`?
JMJD2A Tudor inh: 11%; GLS inhibitor: inconclusive; BAZ2B inh: 3%; HP1b binding inh: 56%; G9a inh: 2%

Results for CN(CC(=O)Nc1cccc(C(F)(F)F)c1)C1=NS(=O)(=O)c2ccccc21 ?
JMJD2A Tudor inh: 1%; GLS inhibitor: -6%; HP1b binding inh: 29%

How did COCCNC(=S)Nc1ccc(N2CCCCC2)cc1 do in these assays?
JMJD2A Tudor inh: inconclusive; GLS inhibitor: 18%; BAZ2B inh: 50µM*; HP1b binding inh: inconclusive; G9a inh: 8.9µM*

Results for CCCC(=O)Nc1sc(C)c(C)c1C#N ?
JMJD2A Tudor inh: -12%; GLS inhibitor: -1%; BAZ2B inh: -23%; HP1b binding inh: -6%; G9a inh: 45µM*

How did Cc1nnc(N/N=C/c2ccc([N+](=O)[O-])cc2)n1N do in these assays?
JMJD2A Tudor inh: -12%; GLS inhibitor: inconclusive; BAZ2B inh: inconclusive; HP1b binding inh: 14%; G9a inh: 22%
